{
  "source": "PubChem BioAssay AID463173",
  "about": "(ICCB-Longwood Screening Facility, Harvard Medical School, 2010)",
  "note": "Among all 52,000 compounds or so, about 1,700 (3.3%) were called active. The full list was thinned out, with actives kept by preference. Unmarked numbers belong to inactive results. Rule as the data show it: active = survival mostly below about 52% (no sharp cut-off); inactive = mostly above about 56%.",
  "data": [
    {"test_system": "Wild type", "assay": "S. aureus survival, RN4220 and DeltatarO strains – OD600, teichoic acid synthesis inhibitors, primary screen (AID 463173)", "settings": "S. aureus RN4220 wild type/DeltatarO growth, OD600, 18 h, hits give low values, screened at 18.75 µg/mL (by protocol)", "values": [
      {"compound": "COc1ccc(S(=O)(=O)N/N=C(/C2CCCCC2)C(F)(F)F)cc1", "survival": "111%"},
      {"compound": "CCc1ccc(C(=O)c2cn(Cc3ccccc3)c3cc(OC)c(OC)cc3c2=O)cc1", "survival": "97%"},
      {"compound": "Cc1ccc(NC(=O)c2ccc(-c3cccc(Cl)c3C)o2)cc1", "survival": "1% (active)"},
      {"compound": "COc1ccc(-c2cn3cccnc3n2)cc1NC(=O)c1ccccc1C(F)(F)F", "survival": "69%"},
      {"compound": "CCCCCn1c(-c2cccc(C)c2)nc2ccccc21", "survival": "11% (active)"},
      {"compound": "O=C(Nc1ccccc1F)C(Cc1ccccc1)N1Cc2ccccc2C1=O", "note": "(stereo not drawn)", "survival": "75%"},
      {"compound": "O=C1c2[nH]nc(-c3ccccc3O)c2C(c2ccc(Cl)cc2)N1CCc1ccccc1", "note": "(stereo not drawn)", "survival": "4% (active)"},
      {"compound": "COc1ccc(CCNC(=O)c2ccc3c(c2)N(Cc2ccc(Cl)cc2)C(=O)c2ccccc2S3)cc1OC", "survival": "55%"},
      {"compound": "COC(=O)c1cc(NC(=O)[C@H](CCS(C)(=O)=O)N2Cc3ccccc3C2=O)cc(C(=O)OC)c1", "survival": "87%"},
      {"compound": "Cc1ccc(C(=O)NCc2nnnn2-c2ccc(C)c(C)c2)cc1", "survival": "82%"},
      {"compound": "CCOC(=O)c1cccc(NC(c2nnc(-c3ccccc3)o2)c2ccccc2F)c1", "note": "(stereo not drawn)", "survival": "87%"},
      {"compound": "Cc1cccc(NC(=O)CSc2nc3c([nH]c4ccccc43)c(=O)n2-c2ccc(F)cc2)c1C", "survival": "22%"},
      {"compound": "O=C1CN(C(=O)c2ccccc2C(F)(F)F)C(c2ccccc2)c2cc(F)ccc2N1", "note": "(stereo not drawn)", "survival": "66%"},
      {"compound": "CCOc1ccc(C(=O)NCc2ccc3c(c2)CCN3C(=O)c2ccc(Cl)cc2)cc1", "survival": "81%"},
      {"compound": "COc1ccc(-n2ccnc(NCCc3ccc(Cl)cc3)c2=O)cc1OC", "survival": "47%"},
      {"compound": "CSc1ncc(C(=O)Nc2ccc(F)cc2F)c(-c2ccccc2)n1", "survival": "73%"},
      {"compound": "Cc1ccc2c(c1)-c1c(cnc3cc(-c4ccc(Cl)cc4)nn13)CO2", "survival": "61%"},
      {"compound": "CCN(Cc1ccccc1)C(c1cccnc1)c1nnnn1Cc1ccccc1", "note": "(stereo not drawn)", "survival": "106%"},
      {"compound": "O=C(CCC1N=C2c3ccccc3N=C(SCc3ccccc3F)N2C1=O)NCc1ccc(F)cc1", "note": "(stereo not drawn)", "survival": "73%"},
      {"compound": "Cc1ccc(CNC(=O)CN2CCN(Cc3ccc(F)cc3Cl)C2=O)cc1", "survival": "81%"},
      {"compound": "CC1CCN(S(=O)(=O)c2ccc3c(c2)oc(=O)n3CC(=O)N2CCCCC2)CC1", "survival": "76%"},
      {"compound": "Cc1ccn2c(Nc3ccc(F)cc3)c(-c3ccccn3)nc2c1", "survival": "79%"},
      {"compound": "COC(=O)c1ccc(NS(=O)(=O)c2c(C)nc3sccn3c2=O)cc1", "survival": "85%"},
      {"compound": "CC1=C(C(=O)OCc2ccc(C)cc2)C(c2ccccc2F)CC(=O)N1", "note": "(stereo not drawn)", "survival": "115%"},
      {"compound": "CCCCN(CC)c1nc(-c2ccccc2F)nc2ccccc12", "survival": "71%"},
      {"compound": "COc1ccc(-c2cc(C(=O)Oc3ccc(C)cc3)c3cc(C)ccc3n2)cc1", "survival": "22%"},
      {"compound": "COc1cccc(C(=O)N2c3ccc(C)cc3C(C)(c3ccccc3)CC2(C)C)c1", "note": "(stereo not drawn)", "survival": "-2% (active)"},
      {"compound": "Cc1ccc2c(c1)-c1nc(-c3ccc(Cl)cc3)cc(-c3coc4ccccc4c3=O)c1CO2", "survival": "139%"},
      {"compound": "CCCCN(CC)CCNc1ncnc2onc(-c3ccc(Cl)cc3)c12", "survival": "82%"},
      {"compound": "CCOC(=O)c1cc(S(=O)(=O)Nc2ccc(OC(F)(F)F)cc2)[nH]n1", "survival": "87%"},
      {"compound": "COc1ccc(C(=O)NCCn2cc(SCC(=O)Nc3ccccc3)c3ccccc32)cc1OC", "survival": "65%"},
      {"compound": "Cc1ccc(OCCCC(=O)Nc2sc3c(c2C(N)=O)CCC(C)C3)cc1", "note": "(stereo not drawn)", "survival": "148%"},
      {"compound": "CCCn1c2ccccc2c2cnn(CC(=O)NCc3ccccc3Cl)c(=O)c21", "survival": "120%"},
      {"compound": "CCCCSc1nnc2c(n1)OC(c1ccc(Br)s1)Nc1ccccc1-2", "note": "(stereo not drawn)", "survival": "9% (active)"},
      {"compound": "O=C(Cc1ccc(F)cc1)NC1CC(=O)N(c2ccccc2)C1", "note": "(stereo not drawn)", "survival": "72%"},
      {"compound": "Cc1cc(Br)ccc1NC(=O)C1CCN(S(=O)(=O)c2ccc(Br)s2)CC1", "survival": "70%"},
      {"compound": "CCOC(=O)c1cc(-c2ccccc2)n(CC(=O)NC2CCC(C)CC2)c1C", "note": "(stereo not drawn)", "survival": "81%"},
      {"compound": "CCCCCOc1ccc(Cn2c(=O)oc3ccc(C)cc32)cc1OC", "survival": "-6% (active)"},
      {"compound": "CCCC(=O)Nc1ccc2c(C)cc(C)nc2n1", "survival": "99%"},
      {"compound": "O=C(Nc1nc2ccccc2s1)c1ccc(S(=O)(=O)N2CCCC2)cc1", "survival": "80%"},
      {"compound": "CC(=O)Nc1ccc(S(=O)(=O)N2CCC(Oc3ccc(-n4cnnn4)cc3)CC2)cc1", "survival": "118%"},
      {"compound": "CSc1ncc(C(=O)NCc2ccccc2)c(-c2ccccc2)n1", "survival": "10% (active)"},
      {"compound": "COc1cc(OC)c(NC(=O)c2cnn(-c3ccccc3)c2-n2cccc2)cc1Cl", "survival": "80%"},
      {"compound": "CCOc1ccccc1NC(=O)N1CCc2c(sc3c2CCCC3)C1c1ccccc1", "note": "(stereo not drawn)", "survival": "75%"},
      {"compound": "CC1CCN(c2ccc(-c3cccc(NS(=O)(=O)c4ccc(Cl)s4)c3)nn2)CC1", "survival": "71%"},
      {"compound": "COc1ccc2c(c1)c1c(c(=O)n(Cc3ccccc3)c(=O)n1Cc1ccccc1Cl)n2C", "survival": "84%"},
      {"compound": "CCOc1cccc(CC(=O)N2CCc3c([nH]c4ccccc34)C2c2ccccc2)c1OCC", "note": "(stereo not drawn)", "survival": "81%"},
      {"compound": "CC1CCCCN1C(=O)CSc1c2c(nc3cc(Cl)ccc13)CCCC2", "note": "(stereo not drawn)", "survival": "-1% (active)"},
      {"compound": "CCCCCn1c(CNC(=O)c2ccc(F)cc2)nc2ccccc21", "survival": "90%"},
      {"compound": "Cc1ccc(Nc2c3c(nc4nc(-c5cccs5)nn24)CCCC3)cc1F", "survival": "-3% (active)"},
      {"compound": "Cn1c(SCc2ccc(Br)cc2)nc2c([nH]c3ccccc32)c1=O", "survival": "131%"},
      {"compound": "Cc1ccc2nc(/C(C#N)=C/c3ccccc3F)[nH]c2c1", "survival": "46%"},
      {"compound": "O=C(CSc1nc2ccsc2c(=O)n1Cc1ccccc1Cl)NCc1ccc(Cl)cc1", "survival": "75%"},
      {"compound": "O=C(CCn1ccc2cc(S(=O)(=O)N3CCCC3)ccc21)NCc1cccc(Cl)c1", "survival": "-1% (active)"},
      {"compound": "Cc1cccc(Cn2c(SCc3ccc(C(=O)NCc4cccs4)cc3)nc3ccncc32)c1", "survival": "84%"},
      {"compound": "Cc1ccc2nc(N(CCCN(C)C)C(=O)c3ccco3)sc2c1", "survival": "72%"},
      {"compound": "O=C(Nc1noc2ccccc12)c1ccc(F)cc1", "survival": "78%"},
      {"compound": "CCOc1ccc(CCNC(=O)c2c(C)oc3ncn(C)c(=O)c23)cc1", "survival": "82%"},
      {"compound": "Cc1ccc(N(CC(=O)Nc2ccc(Br)c(C)c2)S(=O)(=O)c2cccs2)cc1", "survival": "82%"},
      {"compound": "COc1ccc(-c2noc(CC(=O)N(C)c3cccc(C)c3)n2)cc1", "survival": "83%"},
      {"compound": "CCOc1cc(CNCCSc2nnnn2C)cc(Cl)c1OCc1ccc(Cl)cc1", "survival": "-2% (active)"},
      {"compound": "O=C(NCCc1ccc(Cl)cc1)c1ccc2c(c1)N(Cc1ccc(Cl)cc1)C(=O)CS2", "survival": "98%"},
      {"compound": "CCOC(=O)c1noc2nc(C)n(CC(=O)Nc3ccccc3F)c(=O)c12", "survival": "124%"},
      {"compound": "CCCCn1c(CCCN2C(=O)c3ccccc3C2=O)nc2ccccc2c1=O", "survival": "104%"},
      {"compound": "Cn1c(C(=O)NCCc2ccccc2)cc2cc(S(=O)(=O)N3CCCCC3)ccc21", "survival": "73%"},
      {"compound": "Cc1ccc2sc(N(Cc3cccnc3)C(=O)CCOc3ccccc3)nc2c1C", "survival": "63%"},
      {"compound": "O=C(NC1CCCCC1)c1ccco1", "survival": "102%"},
      {"compound": "O=C(Cn1c(=O)nc(-c2ccccc2)c2ccccc21)NCc1ccccc1Cl", "survival": "73%"},
      {"compound": "Cc1ccc2nc(-c3ccc(C)o3)c(Nc3ccc4c(c3)OCCO4)n2c1", "survival": "19% (active)"},
      {"compound": "CCN(CC)C(=O)Cn1c(=O)nc(-c2ccccc2F)c2cc(Cl)ccc21", "survival": "73%"},
      {"compound": "CN(C(=O)CSc1nc2ccc(NC(=O)c3cccs3)cc2s1)c1ccccc1", "survival": "77%"},
      {"compound": "Cc1c(Cl)cccc1NC(=O)Cn1c(=O)n(Cc2nc(-c3ccccc3)no2)c(=O)c2cc3c(cc21)OCO3", "survival": "135%"},
      {"compound": "O=c1nc2sc3ccccc3n2c(=O)n1-c1ccc(Cl)c(Cl)c1", "survival": "27%"},
      {"compound": "CCCCNC(=O)c1nn(-c2ccc(C)cc2)c(=O)c2c1c1ccccc1n2C", "survival": "79%"},
      {"compound": "COC(=O)c1c(NC(=O)COc2ccc(Cl)cc2C)sc2c1CCCCC2", "survival": "83%"},
      {"compound": "CSc1nnc(COc2ccc(Cl)cc2)n1C", "survival": "101%"},
      {"compound": "CCCCN1C(=O)C(O)(c2c(C)[nH]c3ccccc23)c2cc(Br)ccc21", "note": "(stereo not drawn)", "survival": "36%"},
      {"compound": "Cc1cc(C)nc(Nc2nc3ccccc3s2)n1", "survival": "109%"},
      {"compound": "CCCCN(CC)C(=O)c1cc2c(=O)n3cccc(C)c3nc2s1", "survival": "77%"},
      {"compound": "CCn1c(=O)c2cc(C(=O)N3CCN(c4cccc(OC)c4)CC3)sc2c2ccccc21", "survival": "69%"},
      {"compound": "COCCn1c(SCC(=O)Nc2cc(Cl)ccc2OC)nc2c([nH]c3ccccc32)c1=O", "survival": "132%"},
      {"compound": "COc1ccc2c(c1)c1c(c(=O)n(Cc3ccccc3)c(=O)n1CC(=O)Nc1c(C)cccc1C)n2C", "survival": "81%"},
      {"compound": "O=C(CSc1ccc(-c2ccc(F)cc2)nn1)N1CCOCC1", "survival": "112%"},
      {"compound": "CCOC(=O)c1cnc2c(Cl)cc(Cl)cc2c1Nc1cc(C(=O)O)ccc1C", "survival": "61%"},
      {"compound": "CC(C)CCOc1ccc(Cn2c(=O)sc3ccccc32)cc1", "survival": "-3% (active)"},
      {"compound": "Cc1ccc(-n2nc(-c3ccccc3)c3cnc4cc5c(cc4c32)OCO5)cc1C", "survival": "110%"},
      {"compound": "CCOc1ccc(NC(=O)CC2C(=O)N(c3ccccc3)C(=O)N2C2CCCCC2)cc1", "note": "(stereo not drawn)", "survival": "69%"},
      {"compound": "Cc1ccc(NC(=O)N(Cc2cn(C)c3ccccc23)C2CCCCC2)cc1C", "survival": "-1% (active)"},
      {"compound": "Cc1ccc2c(c1)c1c3n2CCN(C(=O)CN2CCN(C(=O)c4ccco4)CC2)C3CCC1", "note": "(stereo not drawn)", "survival": "126%"},
      {"compound": "Cc1cccc(-c2nc3scc(CCNC(=O)c4ccc(Br)o4)n3n2)c1", "survival": "74%"},
      {"compound": "CCN(CCCNC(=O)CN1N=C(c2ccc(C)cc2)CCC1=O)c1ccccc1", "survival": "-2% (active)"},
      {"compound": "Cc1ccc(N2CCN(S(=O)(=O)c3ccc(F)c(C(=O)Nc4ccc(Cl)cc4Cl)c3)CC2C)cc1", "note": "(stereo not drawn)", "survival": "-6% (active)"},
      {"compound": "COc1ccc(Cn2c(SC)nc3ccccc32)cc1", "survival": "108%"}
    ]}
  ]
}
